Unmarked numbers belong to inactive results.
Compound: C#CCNC(=O)CCSSCCC(=O)NCCc1ccc(C=O)c(C=O)c1
Experiment: lysine labeling ratio R10:1 (500 µM / 50 µM probe), SILAC-ABPP in living cells; higher = lower intrinsic lysine reactivity toward the probe, active = 2 or less
Conditions: HeLa; probe concentrations 500 vs 50 µM
How it was run: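 In PBS at room temperature, living HeLa cells grown with SILAC light or heavy labels were treated with 50 µM or 500 µM of an alkyne-tagged, disulfide-linked lysine probe, with label swaps in both directions. Analysis was by LC-MS/MS on a TIMS-TOF Pro after click to biotin-azide, neutravidin capture and DTT release. For each lysine, R is the median across forward and reverse replicates of the filtered median high-probe/low-probe MS1 peptide ratio, capped at 20.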

UniProt P27105, sequence (P27105 whole entry): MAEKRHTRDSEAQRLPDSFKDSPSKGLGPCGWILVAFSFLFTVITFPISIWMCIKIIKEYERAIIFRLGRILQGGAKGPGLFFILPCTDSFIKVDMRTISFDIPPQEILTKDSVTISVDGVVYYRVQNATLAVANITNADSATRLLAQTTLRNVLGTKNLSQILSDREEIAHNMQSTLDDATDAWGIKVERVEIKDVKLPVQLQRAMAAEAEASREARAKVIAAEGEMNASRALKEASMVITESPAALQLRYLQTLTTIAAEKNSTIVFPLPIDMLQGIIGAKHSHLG
UniProt P21333, sequence (P21333 whole entry): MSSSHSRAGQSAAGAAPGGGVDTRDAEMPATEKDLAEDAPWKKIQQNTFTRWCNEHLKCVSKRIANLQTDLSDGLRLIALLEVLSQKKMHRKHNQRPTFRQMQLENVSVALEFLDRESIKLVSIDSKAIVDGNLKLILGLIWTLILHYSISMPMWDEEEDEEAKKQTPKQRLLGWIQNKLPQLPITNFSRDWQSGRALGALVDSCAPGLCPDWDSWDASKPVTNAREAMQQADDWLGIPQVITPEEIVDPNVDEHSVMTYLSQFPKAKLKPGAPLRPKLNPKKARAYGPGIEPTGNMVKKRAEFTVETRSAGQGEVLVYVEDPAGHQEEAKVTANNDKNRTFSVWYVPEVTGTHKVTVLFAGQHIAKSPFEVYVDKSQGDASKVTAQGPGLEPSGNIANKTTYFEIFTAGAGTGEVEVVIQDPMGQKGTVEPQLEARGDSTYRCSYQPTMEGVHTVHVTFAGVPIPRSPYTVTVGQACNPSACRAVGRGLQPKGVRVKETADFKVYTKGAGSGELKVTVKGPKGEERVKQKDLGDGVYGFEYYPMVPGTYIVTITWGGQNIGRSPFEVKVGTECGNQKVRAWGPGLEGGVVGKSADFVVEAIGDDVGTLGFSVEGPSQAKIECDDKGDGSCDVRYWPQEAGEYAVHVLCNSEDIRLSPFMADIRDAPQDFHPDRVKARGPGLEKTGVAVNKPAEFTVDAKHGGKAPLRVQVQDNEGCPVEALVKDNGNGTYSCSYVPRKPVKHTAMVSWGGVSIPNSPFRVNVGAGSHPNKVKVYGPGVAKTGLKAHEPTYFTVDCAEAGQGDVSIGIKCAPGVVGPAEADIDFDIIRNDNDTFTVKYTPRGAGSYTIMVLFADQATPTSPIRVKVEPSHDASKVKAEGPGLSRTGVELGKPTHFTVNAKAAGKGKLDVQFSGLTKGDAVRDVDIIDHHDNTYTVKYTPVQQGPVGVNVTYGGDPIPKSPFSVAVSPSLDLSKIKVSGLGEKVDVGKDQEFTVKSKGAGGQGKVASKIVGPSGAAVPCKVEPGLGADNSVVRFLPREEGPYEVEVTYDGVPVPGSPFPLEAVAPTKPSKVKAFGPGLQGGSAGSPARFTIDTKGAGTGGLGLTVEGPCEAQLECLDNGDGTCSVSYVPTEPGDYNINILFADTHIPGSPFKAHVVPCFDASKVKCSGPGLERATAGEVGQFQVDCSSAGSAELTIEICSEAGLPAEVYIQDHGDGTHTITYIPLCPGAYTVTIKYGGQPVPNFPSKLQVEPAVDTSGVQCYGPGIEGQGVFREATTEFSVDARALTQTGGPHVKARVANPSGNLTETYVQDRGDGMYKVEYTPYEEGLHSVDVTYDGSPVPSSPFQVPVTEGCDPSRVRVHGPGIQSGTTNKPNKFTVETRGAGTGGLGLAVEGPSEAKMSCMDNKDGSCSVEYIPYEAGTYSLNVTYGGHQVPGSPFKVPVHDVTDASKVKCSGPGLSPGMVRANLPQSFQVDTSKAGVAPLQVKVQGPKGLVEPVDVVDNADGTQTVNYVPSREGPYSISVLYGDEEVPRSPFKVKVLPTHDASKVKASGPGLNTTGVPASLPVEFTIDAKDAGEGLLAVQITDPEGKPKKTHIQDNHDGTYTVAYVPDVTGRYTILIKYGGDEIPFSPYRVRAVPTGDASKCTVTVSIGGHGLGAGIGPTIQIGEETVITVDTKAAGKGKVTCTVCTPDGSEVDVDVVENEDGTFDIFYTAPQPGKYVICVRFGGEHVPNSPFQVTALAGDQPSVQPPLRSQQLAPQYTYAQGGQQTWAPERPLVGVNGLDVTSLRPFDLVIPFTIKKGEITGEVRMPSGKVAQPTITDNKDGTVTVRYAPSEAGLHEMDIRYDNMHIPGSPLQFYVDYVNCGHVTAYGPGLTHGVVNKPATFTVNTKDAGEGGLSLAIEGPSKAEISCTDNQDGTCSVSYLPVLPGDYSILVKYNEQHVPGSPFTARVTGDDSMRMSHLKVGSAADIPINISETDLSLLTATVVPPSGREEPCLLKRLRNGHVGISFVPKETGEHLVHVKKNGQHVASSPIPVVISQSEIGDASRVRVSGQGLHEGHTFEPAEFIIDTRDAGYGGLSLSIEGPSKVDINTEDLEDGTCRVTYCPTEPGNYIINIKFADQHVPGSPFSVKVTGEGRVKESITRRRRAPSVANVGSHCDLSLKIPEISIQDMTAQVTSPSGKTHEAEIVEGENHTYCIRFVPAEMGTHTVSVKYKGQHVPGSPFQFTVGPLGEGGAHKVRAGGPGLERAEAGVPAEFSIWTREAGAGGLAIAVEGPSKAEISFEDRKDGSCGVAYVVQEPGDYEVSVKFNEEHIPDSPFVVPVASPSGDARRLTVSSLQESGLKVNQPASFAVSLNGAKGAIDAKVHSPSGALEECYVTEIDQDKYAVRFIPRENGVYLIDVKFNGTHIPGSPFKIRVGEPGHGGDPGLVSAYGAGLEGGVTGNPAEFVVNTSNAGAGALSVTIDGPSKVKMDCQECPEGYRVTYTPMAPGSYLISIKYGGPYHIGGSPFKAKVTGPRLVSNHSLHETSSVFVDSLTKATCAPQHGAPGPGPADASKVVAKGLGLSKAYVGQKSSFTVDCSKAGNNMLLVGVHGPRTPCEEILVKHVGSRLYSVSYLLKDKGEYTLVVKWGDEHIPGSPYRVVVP
UniProt P62333, sequence (P62333 whole entry): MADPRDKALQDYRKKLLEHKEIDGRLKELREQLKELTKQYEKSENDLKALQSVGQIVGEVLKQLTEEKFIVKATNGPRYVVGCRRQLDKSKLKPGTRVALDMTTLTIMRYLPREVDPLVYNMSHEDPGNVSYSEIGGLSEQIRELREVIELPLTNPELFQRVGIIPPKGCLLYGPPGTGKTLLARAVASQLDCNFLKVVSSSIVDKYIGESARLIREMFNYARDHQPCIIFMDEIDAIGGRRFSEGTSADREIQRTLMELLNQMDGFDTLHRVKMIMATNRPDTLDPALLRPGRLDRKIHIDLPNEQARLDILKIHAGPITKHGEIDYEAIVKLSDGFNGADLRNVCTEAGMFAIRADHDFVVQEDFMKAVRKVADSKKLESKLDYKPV
UniProt P04075, sequence (P04075 whole entry): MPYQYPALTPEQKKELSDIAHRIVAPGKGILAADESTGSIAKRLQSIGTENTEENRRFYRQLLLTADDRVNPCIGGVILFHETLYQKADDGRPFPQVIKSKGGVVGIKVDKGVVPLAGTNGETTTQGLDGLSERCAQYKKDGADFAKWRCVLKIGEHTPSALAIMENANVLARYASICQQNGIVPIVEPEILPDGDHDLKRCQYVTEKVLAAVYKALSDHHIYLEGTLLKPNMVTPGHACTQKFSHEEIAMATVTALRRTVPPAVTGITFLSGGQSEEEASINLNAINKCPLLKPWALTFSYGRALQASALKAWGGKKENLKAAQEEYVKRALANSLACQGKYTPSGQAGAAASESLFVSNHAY
UniProt Q99985, sequence (Q99985 whole entry): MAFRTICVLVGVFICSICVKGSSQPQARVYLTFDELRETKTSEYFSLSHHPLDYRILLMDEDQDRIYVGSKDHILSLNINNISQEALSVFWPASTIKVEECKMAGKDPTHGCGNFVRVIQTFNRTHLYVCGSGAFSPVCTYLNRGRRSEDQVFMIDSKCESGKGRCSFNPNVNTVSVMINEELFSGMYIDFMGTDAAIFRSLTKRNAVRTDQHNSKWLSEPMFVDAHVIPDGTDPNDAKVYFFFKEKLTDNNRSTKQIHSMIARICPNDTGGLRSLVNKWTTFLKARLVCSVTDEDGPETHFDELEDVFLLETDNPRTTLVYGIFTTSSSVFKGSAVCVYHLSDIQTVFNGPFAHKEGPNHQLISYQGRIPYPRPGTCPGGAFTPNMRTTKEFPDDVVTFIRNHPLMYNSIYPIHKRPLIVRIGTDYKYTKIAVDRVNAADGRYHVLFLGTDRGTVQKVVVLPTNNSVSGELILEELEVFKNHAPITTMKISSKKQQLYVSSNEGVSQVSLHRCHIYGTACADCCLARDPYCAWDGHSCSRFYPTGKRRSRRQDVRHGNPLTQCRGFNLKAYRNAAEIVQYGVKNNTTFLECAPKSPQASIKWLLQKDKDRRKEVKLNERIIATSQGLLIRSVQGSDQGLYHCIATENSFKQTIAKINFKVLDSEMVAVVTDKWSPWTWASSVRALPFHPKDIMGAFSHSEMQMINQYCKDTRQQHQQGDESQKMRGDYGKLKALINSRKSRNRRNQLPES
UniProt Q9H6B4, sequence (Q9H6B4 whole entry): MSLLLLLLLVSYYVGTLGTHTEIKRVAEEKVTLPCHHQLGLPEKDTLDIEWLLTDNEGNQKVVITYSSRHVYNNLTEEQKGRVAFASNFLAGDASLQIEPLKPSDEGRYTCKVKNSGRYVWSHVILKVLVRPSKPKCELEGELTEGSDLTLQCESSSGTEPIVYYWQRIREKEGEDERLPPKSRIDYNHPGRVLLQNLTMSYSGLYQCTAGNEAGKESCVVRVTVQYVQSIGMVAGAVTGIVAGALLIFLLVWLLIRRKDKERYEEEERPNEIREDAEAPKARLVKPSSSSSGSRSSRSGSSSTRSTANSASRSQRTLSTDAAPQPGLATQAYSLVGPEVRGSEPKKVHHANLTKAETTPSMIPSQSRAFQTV

Target | lysine labeling ratio R10:1
CLMP (lysine site: K172) (UniProt Q9H6B4) | 4.28
EEF2 (lysine site: K445) (UniProt P13639) | 2.7
LAMC1 (lysine site: K1355) (UniProt P11047) | 1.67 (active)
FLNA (lysine site: K92) (UniProt P21333) | 5.97
STOM (lysine site: K235) (UniProt P27105) | 4.28
SHMT2 (lysine site: K302) (UniProt P34897) | 2.59
UniProt Q15149 (lysine site: K4270) | 0.968 (active)
VDAC1 (lysine site: K274) (UniProt P21796) | 0.919 (active)
GANAB (lysine site: K269) (UniProt Q14697) | 2.12
UniProt P62333 (lysine site: K298) | 1.53 (active)
UniProt P62701 (lysine site: K233) | 4.48
ALDOA (lysine site: K111) (UniProt P04075) | 4.71
SDCBP (lysine site: K124) (UniProt O00560) | 1.6 (active)
FSCN1 (lysine site: K74) (UniProt Q16658) | 1.36 (active)
SEMA3C (lysine site: K570) (UniProt Q99985) | 8.1
UniProt P55072 (lysine site: K754) | 2.84
LDLR (lysine site: K782) (UniProt P01130) | 3.22
